CYP2C9 inh – blockers of cytochrome P450 2C9 activity – biochemical, luminescence, ADME assay, primary screen. P11712. CYP2C9 Supersomes, luciferin-H conversion. AID 777, 2007. 20% of 96,000 active. inhibition, % at 5 µM;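 active = blocking of liver enzyme CYP2C9 beyond about 50% at 5 µM, limit read from the data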
CYP2C19 inhib – blockers of cytochrome P450 2C19 activity – biochemical, luminescence, ADME assay, primary screen | P33261 | AID 778, 2007 | inhibition, % at 5 µM | 21% of 96,000 active | CYP2C19 Supersomes, luciferin-H EGE luminescence, 30 min;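 active = CYP2C19 inhibition above a set limit at 5 µM in the primary screen, cut at about 50% in these data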;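 note: plate controls were negative control wells for no effect and 2.5 mM tranylcypromine positive control for full effect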
Target sequence (P33261 whole entry, looked up): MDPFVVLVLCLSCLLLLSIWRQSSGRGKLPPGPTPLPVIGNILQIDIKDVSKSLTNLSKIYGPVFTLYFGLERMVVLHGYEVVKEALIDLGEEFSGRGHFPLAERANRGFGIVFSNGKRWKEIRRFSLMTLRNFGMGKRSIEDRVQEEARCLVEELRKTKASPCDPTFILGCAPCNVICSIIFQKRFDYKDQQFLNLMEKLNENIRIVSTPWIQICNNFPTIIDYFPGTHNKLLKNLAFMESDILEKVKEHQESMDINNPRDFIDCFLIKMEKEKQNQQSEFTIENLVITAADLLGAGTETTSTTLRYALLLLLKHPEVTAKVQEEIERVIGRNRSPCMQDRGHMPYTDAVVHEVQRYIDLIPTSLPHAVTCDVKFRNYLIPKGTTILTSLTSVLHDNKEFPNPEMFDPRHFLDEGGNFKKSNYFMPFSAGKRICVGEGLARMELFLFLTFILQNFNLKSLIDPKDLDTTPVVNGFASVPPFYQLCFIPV
Cav3 T inh – Cav3.2 calcium influx blockers – cell-based, Fluo-4 calcium fluorescence, FDSS, MLSMR library, primary screen | 4% of 100,000 active | Voltage-dependent T-type calcium channel subunit alpha-1H (Homo sapiens), O95180 | Cav3.2-expressing cells; hits give low values | AID 449739, 2010 | B-score at 10 µM;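 active = single-dose well whose peak fluorescence ratio is a statistical outlier from its plate by either plate-standardised score or position-corrected B-score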
CYP2C19 activ – human CYP2C19 activators, primary screen, biochemical, luminescence; Cytochrome P450 2C19 (Homo sapiens), P33261; recombinant CYP2C19, luciferin-H EGE luminescence; hits give high values; 0 = fully inhibited enzyme, 1 = untreated enzyme; activation factor at 5 µM; 96,000 tested, under 10 active;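 active = activation factor of at least 2 at 5 µM in the primary screen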;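 note: 0 = wells with 2.5 mM tranylcypromine and 1 = vehicle-only wells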
CYP2C9 activ – human CYP2C9 activators, primary screen, biochemical, luminescence. activation factor at 5 µM. 1.4% of 96,000 active. AID 1024, 2008. recombinant CYP2C9, luciferin-H conversion; hits give high values; factor 1 = untreated enzyme, 0 = blocked. Cytochrome P450 2C9 (Homo sapiens), P11712;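 active = activation factor of 2 or more for CYP2C9 at a 5 µM dose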;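 note: 0 = sulfaphenazole-blocked wells and 1 = vehicle-only wells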
The depositor's hits bear a star; nt = no result shown. A selection: hits, their analogues and other compounds. The true share with any hit is near 27%.

SMILES	CYP2C9 inh	CYP2C19 inhib	Cav3 T inh	CYP2C19 activ	CYP2C9 activ
CC1CCN(C(=O)c2cc3ccccc3o2)CC1	22	86*	-0.6	0.1	0.8
CCOC(=O)c1c(C)[nH]c(C(=O)COC(=O)c2cn(CC)c3nc(C)ccc3c2=O)c1C	22	31	nt	0.7	0.8
COc1cccc(CSc2nc3ccccc3cc2C=O)c1	64*	25	-0.76	0.7	0.4
CC(C)NC(=O)c1c(CSc2ccccc2)noc1C(=O)NCc1ccccc1	nt	nt	-0.77	nt	nt
Cn1c(C(=O)OCC(=O)NCC2CCCO2)cc2sccc21 (stereo not given)	nt	nt	-0.06	nt	nt
CC1=Nn2c(nnc2-c2cccs2)SC1	22	8	0.86	0.9	0.8
COc1ccc(CCNC(=O)Cn2c(=O)n(Cc3ccco3)c(=O)c3ccc(Cl)cc32)cc1OC	42	35	-0.17	0.6	0.6
COc1ccc(OC)c(S(=O)(=O)Nc2ccc(Oc3ccccc3)cc2)c1	82*	97*	-3.3	0	0.2
CN(C)S(=O)(=O)c1ccc(N2CCCC2)c(C(=O)NC(c2ccccc2)c2ccccc2)c1	54*	-7	-4.3*	1.1	0.5
C=CCn1c(CNC(=O)c2cccs2)nnc1SCC(=O)c1ccc(Br)cc1	61*	46	-0.55	0.5	0.4
CCN(Cc1cc2ccccc2[nH]c1=O)C(=O)c1cccnc1	3	4	-0.028	1	1
COC(C/C=C/C(=O)[C@H](C)OCc1ccccc1)OC	nt	nt	1.8	nt	nt
COC(=O)c1ccc(C2C(C(=O)OCC(C)C)=C(C)N=C3SCCC(=O)N32)cc1 (stereo not given)	62*	76*	-3.3	0.2	0.4
Cn1ncc(C#N)c1/N=C/N1CCCC1	1	-2	0.49	1	1
CCOC(=O)C1=C(O)CSC1=Nc1ccccc1	14	16	-0.91	0.8	0.9
CCOC(=O)c1cn[nH]c1N	3	10	0.36	0.9	1
Clc1cccc(-c2nnc3sc(-c4ccc5c(c4)OCO5)nn23)c1	30	22	nt	0.8	0.7
CCN(CC)S(=O)(=O)c1ccc(NC2CCCc3ccccc32)nc1 (stereo not given)	nt	nt	-0.084	nt	nt
O=C(Oc1ccc2c(c1)OCO2)c1ccncc1	65*	82*	-0.11	0.2	0.3
Cc1cc(/C=C(\C#N)C(=O)OCC(=O)NC(=O)NC(C)(C)C)c(C)n1CCC(C)C	98*	92*	-3.9	0.1	0
CC(=O)Nc1cc(C(F)(F)F)ccc1OCCOc1ccccc1	nt	nt	-1.5	nt	nt
Cc1ccc(S(=O)(=O)NCC(C)NS(=O)(=O)c2ccc(C)cc2)cc1 (stereo not given)	-15	33	nt	0.7	1.1
O=C(Nc1ccccc1)c1ccc(N2CCN(c3ccccc3)CC2)c(S(=O)(=O)N2CCOCC2)c1	76*	58*	-6*	0.4	0.2
O=C(NC1CCCCCCC1)C1c2ccccc2C(=O)N1Cc1ccco1 (stereo not given)	14	21	-0.18	0.8	0.9
Clc1ccccc1-c1nnc2sc(CCc3ccccc3)nn12	53*	88*	0.96	0.1	0.5
SMILES	CYP2C9 inh	CYP2C19 inhib	Cav3 T inh	CYP2C19 activ	CYP2C9 activ
CCOC(=O)c1cc(Br)c(=O)n2ccccc12	13	14	nt	0.9	0.9
O=C1OCCC1Sc1nnc(-c2cccs2)n1Cc1ccccc1 (stereo not given)	10	9	0.95	0.9	0.9
Cc1onc(-c2ccccc2Cl)c1C(=O)OCN1C(=O)c2ccccc2C1=O	18	56*	-0.049	0.4	0.8
CC1CCC2(CC1)NC(=O)c1ccccc1O2 (stereo not given)	22	93*	-0.73	0.1	0.8
Clc1ccc(COc2ccccc2CNCc2cccnc2)cc1	95*	97*	-0.8	0	0
CCOC(=O)N1CCN(C(=O)c2ccccc2NC(=O)COc2ccccc2C)CC1	56*	65*	nt	0.3	0.4
C=CCn1c(CSc2nc3ccccc3s2)nnc1SCC(=O)OCC	42	77*	0.03	0.2	0.6
O=C(CSc1nnc(-c2ccccc2)n1-c1ccccc1)N1c2ccccc2Sc2ccccc21	-5	-6	nt	1.1	1.1
CC1CC(C)CN(c2ccc(-n3cnnn3)cc2[N+](=O)[O-])C1 (stereo not given)	19	64*	-0.047	0.4	0.8
COc1ccc(NC(=O)CN(c2cc(C)cc(C)c2)S(=O)(=O)c2c(C)noc2C)cc1	17	7	-3.6	0.9	0.8
CN(C)S(=O)(=O)N1CCN(c2ccc(Cl)cc2)CC1	30	63*	-0.51	0.4	0.7
COC(=O)c1ccc(OC)c(CSc2nnc(COc3ccc(Cl)cc3)o2)c1	88*	76*	-5.8*	0.2	0.1
CCOc1ccc2[nH]c(=O)c(CN(CCOC)C(=O)N3CCOCC3)cc2c1	5	-1	0.5	1	1
O=C(CCn1c(=S)[nH]c2ccccc2c1=O)NCCCN1CCOCC1	-3	-3	0.51	1	1
O=C(/C=C/c1c(Cl)cccc1Cl)n1cccn1	nt	nt	-0.36	nt	nt
Cc1ccccc1NC(=O)C(C)c1cccc(C(=O)c2ccccc2)c1 (stereo not given)	78*	91*	-2.5	0.1	0.2
COc1ccc(CNC(=O)c2nnn(Cc3ccc(OC)cc3)c2N)cc1	nt	nt	-5.2*	nt	nt
Cc1cc(NC(=O)C2CCCCC2)n(-c2nc3ccccc3[nH]2)n1	71*	31	-0.38	0.7	0.3
Cc1ccc(CS(=O)(=O)Cc2ccc(C(=O)NCc3cccnc3)o2)cc1	36	76*	0.18	0.2	0.6
Cc1cc(C)n2nc(SCC(=O)N(C)c3ccccc3)nc2n1	-18	-9	-0.42	1.1	1.2
CC1CCCCN1C(=O)c1cnn2c(C(F)(F)F)cc(-c3ccco3)nc12 (stereo not given)	22	44	0.26	0.6	0.8
CCOC(=O)c1cc2c(C)n(-c3ccc(N(C)C)cc3)c(C)c2cc(C(=O)OCC)c1=O	33	50*	0.44	0.5	0.7
CCC(C)c1ccc(NC(=S)NCc2cccs2)cc1 (stereo not given)	33	58*	-3.2*	0.4	0.7
COc1ccc(OC)c(-n2cnnn2)c1	-5	-4	0.35	1	1
Cc1nn(-c2nc3ccccc3[nH]2)c(N)c1-c1ccc(Cl)cc1	15	0	-0.27	1	0.9
COc1ccc(-c2cnn3c4c(c(C)nc23)CCN4C(C)C)cc1OC	8	-8	0.93	1.1	0.9
Cc1cccc(NC(=O)CC2CCC2)c1	-7	27	0.21	0.7	1.1
CCN(CC)/C(=N/S(=O)(=O)c1ccc(C)cc1)c1ccccc1	19	57*	1.3	0.4	0.8
O=C(NC1CCCCC1)[C@H](CSCc1ccccc1)N1Cc2ccccc2C1=O	nt	nt	-2.7	nt	nt
CC(C)(C)C(=O)Nc1nc(-c2ccc3c(c2)OCO3)cs1	94*	92*	nt	0.1	0.1
